Bioassay records deposited in PubChem BioAssay by National Center for Advancing Translational Sciences (NCATS).
Compounds with a hit are over-represented: about 1.3% of the library has one in this group of screens.
Akt phos inh: Akt phosphorylation inhibition | Neuro2A IGF-stimulated pAkt S473 HTRF, 20 min; active compounds read low | activity change, % for hits at 50 µM | 0.32% of 360,000 active | AID 651550; in the data active means activity change below about -80%; inconclusive means mostly about -51% to -80%
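Neuro2A cells in DMEM with 0.5% FBS, overnight at 37 deg C, given compound at single 50 µM final, then IGF (6 nM final) for 20 min at 37 deg C. Lysed; phospho-Akt Ser473 by HTRF after 24 h, 665/615 ratio.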
gsp ag: gsp mutant agonism; AID 624287; gsp mutant cells, cAMP HTRF, 30 min; Potency, µM (doses to about 76.9 µM), most hits filed as activators; 0.13% of 340,000 active; active means well fitted activation curve with a large enough effect; inconclusive means small, poorly fitted or top-dose-only effect, or another doubt; inactive means no such curve, though single readings can be large or run the other way; cell line not stated here;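 further: phosphodiesterase inhibitor Ro 20-1724 added with compounds to block cAMP breakdown; nearly all actives have a fitted effect of over 60% in size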
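Cells stably selected in G418 were plated at 2000/well, grown 16-24 hr, then given compounds in DMSO with the PDE inhibitor […] (300 uM solution added) for 30 min at 37C; cAMP was read by HTRF.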
RXFP1 agonist: RXFP1 (human) receptor agonism; Q9HBX9; HEK293T-RXFP1 cAMP TR-FRET, 30 min; response scale: percent of porcine relaxin response, buffer zero; Potency, µM (highest dose often 57.5 µM), usual class: activators; 0.3% of 370,000 active; AID 2676; active means well fitted activation curve with a large enough effect; inconclusive means small, poorly fitted or top-dose-only effect; further: nearly all actives have a fitted effect of over 60% in size
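cAMP rise read by TR-FRET after 30 min, 37C compound exposure (up to 58 uM) in RXFP1-transfected HEK293 cells with Ro 20174 present. EC50 from Hill-equation fits, with 29 nM porcine relaxin as 100% and buffer as basal.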
RXFP1 antag: blocks the human relaxin receptor RXFP1 | Q9HBX9 | HEK293-RXFP1, relaxin-stimulated cAMP HTRF, 30 min; active compounds read low | activity change, negative = inhibition, % at 57.5 µM | 0.59% of 350,000 active;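 active means activity change of -60% or lower, but not beyond a set lower limit; inconclusive means change between -60% and -40%, or beyond the set limit; inactive means change above -40%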
TSHR antagonist: antagonists of human thyroid stimulating hormone receptor | AID 504810 | P16473 | TSHR-expressing cells, TSH-stimulated cAMP HTRF, 2 h; active compounds read low | activity change, negative = inhibition, % at 11.5 µM | 0.2% of 330,000 active;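 active means activity change below a set negative limit, meaning inhibition stronger than a set level, cut at about -70% in these data; inconclusive means activity change between two set negative limits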
Target sequence (P16473 whole entry, looked up): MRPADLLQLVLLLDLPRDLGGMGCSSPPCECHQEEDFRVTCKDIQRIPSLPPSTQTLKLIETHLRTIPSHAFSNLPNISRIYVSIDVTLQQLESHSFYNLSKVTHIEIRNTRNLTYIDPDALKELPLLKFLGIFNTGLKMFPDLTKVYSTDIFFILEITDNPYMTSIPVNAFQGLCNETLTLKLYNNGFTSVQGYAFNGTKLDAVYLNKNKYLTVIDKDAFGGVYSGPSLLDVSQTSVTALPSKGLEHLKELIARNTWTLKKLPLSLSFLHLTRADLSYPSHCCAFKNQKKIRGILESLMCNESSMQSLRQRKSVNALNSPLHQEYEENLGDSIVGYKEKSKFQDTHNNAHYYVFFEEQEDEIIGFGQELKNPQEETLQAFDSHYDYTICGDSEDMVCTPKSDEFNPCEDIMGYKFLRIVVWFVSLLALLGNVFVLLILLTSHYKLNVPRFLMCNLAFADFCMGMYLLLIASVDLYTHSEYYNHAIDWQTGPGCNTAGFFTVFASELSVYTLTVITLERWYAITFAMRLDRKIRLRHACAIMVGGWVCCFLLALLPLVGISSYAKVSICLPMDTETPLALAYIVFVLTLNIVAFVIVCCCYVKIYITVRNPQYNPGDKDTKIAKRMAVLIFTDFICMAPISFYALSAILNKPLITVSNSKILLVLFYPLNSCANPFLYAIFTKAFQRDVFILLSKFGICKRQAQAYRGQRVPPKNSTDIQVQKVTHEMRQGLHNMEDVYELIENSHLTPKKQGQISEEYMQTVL
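Competitive HTRF cAMP read-out (cryptate anti-cAMP antibody, cAMP-d2; 30 min, room temperature) in freshly harvested TSHR cells. Compounds added before TSH at EC80 (4nM final), followed by 2 hours' incubation at 37 deg C.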
gsp antagonist: antagonists of gsp mutant (McCune-Albright syndrome); gsp-mutant cells, cAMP HTRF, 30 min; Potency, µM (doses to about 76.9 µM), hits mostly inhibitors; 0.4% of 340,000 active; AID 624288; calls by dose curve; cell line not stated here;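 further: intracellular cAMP measured with PDE inhibitor Ro 20-1724 present during compound exposure; nearly all actives have a fitted effect of over 65% in size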
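Measurement of cellular cAMP by homogeneous time-resolved fluorescence following a 30 min compound exposure at 37C. The PDE inhibitor […] was present throughout; the assay buffer was DPBS with 0.05% BSA and 0.005% Tween 20.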
Hits are given with their value; 0 = inactive; ? = inconclusive; - = no result shown; ! = not confirmed by another sample; [ ] = remark or other dose.

SMILES	Akt phos inh	gsp ag	RXFP1 agonist	RXFP1 antag	TSHR antagonist	gsp antagonist
CNC(=O)C1CCC(Cn2c(=O)c3sccc3n(CC(=O)NCc3ccc(OC)cc3)c2=O)CC1 (stereo unspecified)	-	-	0	0	-	-
CC(OC(=O)c1cccc(-n2cnnn2)c1)C(=O)NCc1ccccc1 (stereo unspecified)	0	0[15.4 µM]	0	0	0	0
O=C(CCN1C(=O)c2ccccc2S1(=O)=O)Nc1ccc(F)c(F)c1F	0	0[15.4 µM]	0	-76	0	0
Clc1ccc(NCc2nc3ccccc3n2CCOc2ccccc2)cc1	-	-	0	-61	-	-
Cc1cc(C)c(OCC(=O)NCC(C)(C)N2CCOCC2)c(C)c1	0	0[15.4 µM]	0	0	0	0
C=CCn1c(-c2cccc(Cl)c2)n[nH]c1=S	-109%	?	0	0	0	0
CC1CCCCC1NC(=O)COCc1cc(-c2cccs2)on1 (stereo unspecified)	0	0	0	0	0	0
COC(=O)c1sc(N2C(=O)C(O)=C(C(=O)c3ccc(C)o3)C2c2ccc(F)cc2)nc1C (stereo unspecified)	0	?	8.91µM	0	0	0
CC(NCc1ccc(OCc2ccc(Cl)cc2)cc1)C(O)c1ccccc1 (stereo unspecified)	0	0[15.4 µM]	0	-100	0	0
CC(C)(OC(=O)c1ccc(C#N)cc1)c1cc2ccccc2c(=O)o1	0	-	0	-	0	0
Cc1cccc(CC(=O)NCC(=O)NCc2cc(=O)n(C)c(=O)n2C)c1	0	?	0	0	-90	0
Cc1ccccc1-c1cn(-c2ccccc2)c(=S)[nH]1	0	0[15.4 µM]	0	0	0	0
Cc1cccc(C)c1NC(=O)c1ccc(-c2ccc(Cl)cc2Cl)o1	-115%	0	0	0	0	0
O=C1CN(C(=O)Cc2ccc(F)cc2)C(c2ccccc2)c2cc(Br)ccc2N1 (stereo unspecified)	-	-	0	0	-	-
COC(=O)c1ccc(C2C(C(=O)c3ccc(C)o3)=C(O)C(=O)N2c2cc(C)on2)cc1 (stereo unspecified)	0	?	?	0	0	0
c1ccc(OCCSc2nnnn2C2CCCCC2)cc1	-111.7%	0	0	0	0	0
COc1ccc(OC)c(-n2nnnc2SCC(=O)Nc2ccc3c(c2)OCCO3)c1	0	11.2µM	0	0	0	0
COc1ccccc1COC(=O)c1ccc(S(=O)(=O)N2CCOCC2)cc1	0	0	0	0	0	0
CCCCSc1nnc(CCCCCNC(=O)OC(C)(C)C)o1	0	0	0	0	0	35.5µM
CCOc1ccc(CC(=O)NCC(=O)NCc2cc(=O)n(C)c(=O)n2C)cc1	0	0	0	0	0	0
Cc1cccc(C)c1NC(=O)/C(=C/c1ccco1)c1ccccc1	0	0	0	0	0	0
Cc1ccccc1-c1cccc(CN2CCN(C)C(CCO)C2)c1 (stereo unspecified)	0	0	0	0	0	0
COc1cccc(NC(=O)c2ccc3c(c2)CCCC3)c1	-	0	0	0	0	0
CC[N+](CC)(CCCCS(=O)(=O)[O-])CCNP1(=O)C=C(c2ccccc2)OC(c2ccccc2)=C1	0	?	16µM	0	0	0
O=C(NC1CCCC1)c1cc(COc2ccc3ncccc3c2)on1	0	0	0	0	0	0
SMILES	Akt phos inh	gsp ag	RXFP1 agonist	RXFP1 antag	TSHR antagonist	gsp antagonist
Cc1ccc(N2CCN(S(=O)(=O)N3CCCCC3)CC2)c(C)c1	0	0[15.4 µM]	0	-70.3	0	0
O=C(CN1C(=O)NC2(CCCCC2)C1=O)Nc1ccc(Cl)c(S(=O)(=O)N2CCOCC2)c1	0	0	0	0	0	0
Oc1c(Br)cc(Br)cc1/C=N/NC(=S)N[C@H]1CC2C=CC1C2 (stereo partly specified)	0	0[15.4 µM]	0	-71.6	0	0
CN(C)CCN(Cc1ccsc1)c1ccccn1	-	-	-	0	-	-
Cc1cccc(NC(=O)COc2ccccc2C(=O)NC(C)c2ccccc2)c1 (stereo unspecified)	0	0	0	0	0	28µM
CCCN1CCN(C(=O)c2cc3c(s2)-c2ccccc2OC3)CC1	0	0	18µM	-	0	0
CC(NCc1cccc(OCc2ccccc2)c1)C(O)c1ccccc1 (stereo unspecified)	0	0	0	0	0	0
N#Cc1c(-c2cccc(F)c2)cc(-c2ccccc2)nc1Br	-94%	?	?	0	0	0
O=C1NC2CCc3nc4ccccc4c(=O)n3C2=Nc2ccccc21 (stereo unspecified)	0	-	0	-	0	0
Cc1cc(C)cc(NC(=O)c2ncn(-c3ccccc3)n2)c1	-	-	0	0	-	-
COC(=O)c1c(C)[nH]c(C(=O)OC(C)C(=O)NC2CCCCC2C)c1C (stereo unspecified)	0	0	-	0	-	-
O=C(Cn1c(=O)cnc2ccccc21)Nc1cccc(S(=O)(=O)N2CCCCC2)c1	0	0	0	0	0	0
CC(C)NCCCC1(C(N)=O)c2ccccc2-c2ccccc21	-	-	-	0	-	-
COc1ccc(N2CCN(C(=O)c3cc4c(C)nc5ccccc5c4o3)CC2)cc1	0	?	0	-76.3	0	?
CN(c1ccccc1)S(=O)(=O)c1cccc(NC(=O)c2ccc3ncsc3c2)c1	0	0[15.4 µM]	0	0	0	25µM
Cc1ccccc1CS(=O)(=O)Cc1ccc(C(=O)NCCc2ccc(Cl)cc2)o1	-	-	0	-96	-	-
CCN1C(=O)CS/C1=N\S(=O)(=O)c1ccc(Cl)cc1	0	0[15.4 µM]	0	0	0	0
CCOc1ccc(N(CC(=O)Nc2cc(C)cc(C)c2)S(C)(=O)=O)cc1	0	0	0	0	-73	0
O=C(N/N=C/c1cc2c3c(c1O)CCCN3CCC2)c1ccccc1O	0	0[15.4 µM]	0	-76	0	?
O=C(O)c1cc(-c2ccc(Br)s2)nc2ccccc12	0	?	2.8µM	0	0	0
Cc1cccc(OCC(=O)N/N=C/C=C/c2ccco2)c1	0	0	0	?	0	0
COc1ccc(CCNc2oc(COc3cccc(C)c3)nc2C#N)cc1OC	-	-	0	0	-	-
CCOC(=O)c1cnc2cc(-c3ccc(OCC)cc3)nn2c1-c1ccccc1	-	-	?	0	-	-
COc1ccccc1NCCC(=O)O	0	0	0	0	0	0
O=C(NC1CCCCC1)c1cc(-c2ccccc2O)on1	0	0[15.4 µM]	0	0	-80	0
Cc1ccc(CSc2nc(=O)c3c(C)cc(C)nc3n2C2CC2)cc1	-	-	0	-62	-	-
